Measured values as given in ChEMBL document CHEMBL2218924, “A broad activity screen in support of a chemogenomic map for kinase signalling research and drug discovery” (Biochem J, 2013).

How the values were obtained:
[1] = molecular target: T1, Ephrin type-A receptor 3 (Homo sapiens) (UniProt P29320); settings: at 10 µM
T1 sequence (whole entry): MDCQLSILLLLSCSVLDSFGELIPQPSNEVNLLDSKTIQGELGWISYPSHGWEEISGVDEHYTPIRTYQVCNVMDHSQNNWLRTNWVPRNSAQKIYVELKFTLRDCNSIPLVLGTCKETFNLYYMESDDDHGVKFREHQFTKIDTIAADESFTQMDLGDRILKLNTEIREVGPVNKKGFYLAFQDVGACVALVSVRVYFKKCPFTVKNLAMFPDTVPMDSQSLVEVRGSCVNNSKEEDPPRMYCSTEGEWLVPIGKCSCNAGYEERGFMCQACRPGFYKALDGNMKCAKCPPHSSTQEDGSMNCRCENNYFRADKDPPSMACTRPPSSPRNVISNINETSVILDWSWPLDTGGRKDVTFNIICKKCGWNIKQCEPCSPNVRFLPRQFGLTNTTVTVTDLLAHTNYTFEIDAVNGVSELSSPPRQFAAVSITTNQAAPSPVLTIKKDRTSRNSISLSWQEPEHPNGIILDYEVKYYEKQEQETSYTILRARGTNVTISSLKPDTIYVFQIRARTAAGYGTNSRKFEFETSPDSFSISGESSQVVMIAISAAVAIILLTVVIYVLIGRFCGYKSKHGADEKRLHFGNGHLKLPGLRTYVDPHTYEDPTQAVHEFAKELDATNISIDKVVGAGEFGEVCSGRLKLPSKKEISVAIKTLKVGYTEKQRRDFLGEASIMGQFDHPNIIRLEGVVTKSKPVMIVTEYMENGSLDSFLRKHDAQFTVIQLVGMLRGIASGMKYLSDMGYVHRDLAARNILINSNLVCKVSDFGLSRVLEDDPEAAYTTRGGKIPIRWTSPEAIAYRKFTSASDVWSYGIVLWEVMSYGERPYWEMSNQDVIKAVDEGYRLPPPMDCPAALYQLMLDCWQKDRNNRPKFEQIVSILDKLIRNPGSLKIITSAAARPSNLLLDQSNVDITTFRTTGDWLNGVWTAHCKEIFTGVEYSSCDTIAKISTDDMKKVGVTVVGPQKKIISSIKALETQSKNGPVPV

[2] = molecular target: Ephrin type-A receptor 5 (Homo sapiens) (UniProt P54756); settings: at 1 µM
[3] = molecular target: Ephrin type-A receptor 5 (Homo sapiens) (UniProt P54756); settings: at 10 µM
[4] = molecular target: Ephrin type-A receptor 7 (Homo sapiens) (UniProt Q15375); settings: at 10 µM
[5] = molecular target: T2, Ephrin type-A receptor 8 (Homo sapiens) (UniProt P29322); settings: at 1 µM
T2 sequence (whole entry): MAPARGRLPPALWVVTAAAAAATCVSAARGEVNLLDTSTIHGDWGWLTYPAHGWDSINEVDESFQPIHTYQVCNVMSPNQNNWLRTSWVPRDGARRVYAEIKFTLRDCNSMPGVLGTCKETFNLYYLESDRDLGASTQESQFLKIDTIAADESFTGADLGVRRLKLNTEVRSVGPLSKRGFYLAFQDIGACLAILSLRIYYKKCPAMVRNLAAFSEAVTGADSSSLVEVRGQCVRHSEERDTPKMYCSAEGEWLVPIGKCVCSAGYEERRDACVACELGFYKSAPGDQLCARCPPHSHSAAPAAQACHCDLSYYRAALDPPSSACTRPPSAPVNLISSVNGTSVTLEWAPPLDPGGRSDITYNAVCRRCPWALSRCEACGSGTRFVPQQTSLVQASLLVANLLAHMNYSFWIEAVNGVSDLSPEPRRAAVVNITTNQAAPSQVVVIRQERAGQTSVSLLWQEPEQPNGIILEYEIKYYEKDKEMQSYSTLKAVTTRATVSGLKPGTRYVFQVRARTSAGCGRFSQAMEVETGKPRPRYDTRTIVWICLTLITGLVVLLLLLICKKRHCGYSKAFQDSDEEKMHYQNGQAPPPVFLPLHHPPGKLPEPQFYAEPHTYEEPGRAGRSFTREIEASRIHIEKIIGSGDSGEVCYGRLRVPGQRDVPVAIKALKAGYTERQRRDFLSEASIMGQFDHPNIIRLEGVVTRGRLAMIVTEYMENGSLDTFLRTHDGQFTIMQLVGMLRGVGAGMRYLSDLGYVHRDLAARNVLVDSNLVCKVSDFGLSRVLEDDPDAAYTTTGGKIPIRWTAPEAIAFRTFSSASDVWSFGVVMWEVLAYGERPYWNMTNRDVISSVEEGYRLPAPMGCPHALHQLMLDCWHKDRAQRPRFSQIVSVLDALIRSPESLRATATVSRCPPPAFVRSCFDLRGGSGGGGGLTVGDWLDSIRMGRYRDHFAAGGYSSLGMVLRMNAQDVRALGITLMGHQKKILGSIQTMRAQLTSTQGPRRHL

[6] = molecular target: T2, Ephrin type-A receptor 8 (Homo sapiens); settings: at 10 µM
[7] = molecular target: T3, Ephrin type-B receptor 1 (Homo sapiens) (UniProt P54762); settings: at 1 µM
T3 sequence (whole entry): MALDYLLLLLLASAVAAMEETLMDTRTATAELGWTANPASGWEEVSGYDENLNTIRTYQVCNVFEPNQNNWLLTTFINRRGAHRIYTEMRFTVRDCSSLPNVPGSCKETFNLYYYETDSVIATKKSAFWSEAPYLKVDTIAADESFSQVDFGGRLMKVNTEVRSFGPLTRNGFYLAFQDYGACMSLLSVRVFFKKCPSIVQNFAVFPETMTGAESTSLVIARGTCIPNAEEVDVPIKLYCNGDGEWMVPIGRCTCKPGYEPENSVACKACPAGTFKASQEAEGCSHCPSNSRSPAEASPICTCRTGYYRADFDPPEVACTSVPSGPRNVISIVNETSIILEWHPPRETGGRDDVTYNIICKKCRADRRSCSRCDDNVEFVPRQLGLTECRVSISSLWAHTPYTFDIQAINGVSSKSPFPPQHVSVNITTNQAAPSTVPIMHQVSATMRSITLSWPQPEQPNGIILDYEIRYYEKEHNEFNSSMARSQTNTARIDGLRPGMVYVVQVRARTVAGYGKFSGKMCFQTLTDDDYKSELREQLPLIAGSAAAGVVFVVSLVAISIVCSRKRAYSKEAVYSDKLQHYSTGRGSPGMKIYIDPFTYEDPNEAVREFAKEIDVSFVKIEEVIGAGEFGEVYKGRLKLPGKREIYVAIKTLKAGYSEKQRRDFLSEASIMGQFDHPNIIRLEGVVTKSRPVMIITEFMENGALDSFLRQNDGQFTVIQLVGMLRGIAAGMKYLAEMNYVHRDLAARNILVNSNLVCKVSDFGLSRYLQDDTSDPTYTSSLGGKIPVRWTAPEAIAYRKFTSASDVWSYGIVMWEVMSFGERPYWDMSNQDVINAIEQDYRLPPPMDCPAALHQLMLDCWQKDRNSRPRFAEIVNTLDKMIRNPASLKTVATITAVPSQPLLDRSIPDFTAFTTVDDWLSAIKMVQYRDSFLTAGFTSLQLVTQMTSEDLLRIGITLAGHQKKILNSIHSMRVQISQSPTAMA

[8] = molecular target: T3, Ephrin type-B receptor 1 (Homo sapiens); settings: at 10 µM
[9] = molecular target: T4, Ephrin type-B receptor 2 (Homo sapiens) (UniProt P29323); settings: at 10 µM
T4 sequence (whole entry): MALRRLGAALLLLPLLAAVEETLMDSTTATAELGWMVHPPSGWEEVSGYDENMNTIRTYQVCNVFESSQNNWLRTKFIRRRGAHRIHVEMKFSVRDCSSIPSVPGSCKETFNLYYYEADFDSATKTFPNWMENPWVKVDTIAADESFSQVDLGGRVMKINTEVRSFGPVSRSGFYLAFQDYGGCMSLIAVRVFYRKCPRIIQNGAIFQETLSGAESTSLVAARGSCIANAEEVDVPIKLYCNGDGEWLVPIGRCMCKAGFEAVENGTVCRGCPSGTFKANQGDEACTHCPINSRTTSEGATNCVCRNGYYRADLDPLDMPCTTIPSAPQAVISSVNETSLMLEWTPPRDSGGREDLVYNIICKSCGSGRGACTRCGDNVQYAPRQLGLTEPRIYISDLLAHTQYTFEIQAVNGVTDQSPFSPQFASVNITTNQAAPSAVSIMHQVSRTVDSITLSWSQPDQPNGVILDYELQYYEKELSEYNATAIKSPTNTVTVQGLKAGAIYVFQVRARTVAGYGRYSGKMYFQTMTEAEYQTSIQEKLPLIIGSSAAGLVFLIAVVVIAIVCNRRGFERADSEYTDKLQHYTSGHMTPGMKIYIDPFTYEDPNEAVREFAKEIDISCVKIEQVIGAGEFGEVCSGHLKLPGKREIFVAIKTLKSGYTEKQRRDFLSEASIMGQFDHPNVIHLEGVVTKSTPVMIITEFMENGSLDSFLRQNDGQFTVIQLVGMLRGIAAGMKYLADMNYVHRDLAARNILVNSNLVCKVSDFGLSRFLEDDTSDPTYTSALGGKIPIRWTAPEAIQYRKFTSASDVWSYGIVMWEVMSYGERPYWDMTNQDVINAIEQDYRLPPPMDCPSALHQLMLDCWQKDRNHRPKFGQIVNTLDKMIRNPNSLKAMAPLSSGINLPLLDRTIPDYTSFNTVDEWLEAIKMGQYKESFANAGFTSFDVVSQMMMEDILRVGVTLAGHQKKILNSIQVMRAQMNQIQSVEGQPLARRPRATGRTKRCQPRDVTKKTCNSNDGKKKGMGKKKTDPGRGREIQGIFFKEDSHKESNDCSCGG

[10] = molecular target: T5, Ephrin type-B receptor 4 (Homo sapiens) (UniProt P54760); settings: at 1 µM
T5 sequence (whole entry): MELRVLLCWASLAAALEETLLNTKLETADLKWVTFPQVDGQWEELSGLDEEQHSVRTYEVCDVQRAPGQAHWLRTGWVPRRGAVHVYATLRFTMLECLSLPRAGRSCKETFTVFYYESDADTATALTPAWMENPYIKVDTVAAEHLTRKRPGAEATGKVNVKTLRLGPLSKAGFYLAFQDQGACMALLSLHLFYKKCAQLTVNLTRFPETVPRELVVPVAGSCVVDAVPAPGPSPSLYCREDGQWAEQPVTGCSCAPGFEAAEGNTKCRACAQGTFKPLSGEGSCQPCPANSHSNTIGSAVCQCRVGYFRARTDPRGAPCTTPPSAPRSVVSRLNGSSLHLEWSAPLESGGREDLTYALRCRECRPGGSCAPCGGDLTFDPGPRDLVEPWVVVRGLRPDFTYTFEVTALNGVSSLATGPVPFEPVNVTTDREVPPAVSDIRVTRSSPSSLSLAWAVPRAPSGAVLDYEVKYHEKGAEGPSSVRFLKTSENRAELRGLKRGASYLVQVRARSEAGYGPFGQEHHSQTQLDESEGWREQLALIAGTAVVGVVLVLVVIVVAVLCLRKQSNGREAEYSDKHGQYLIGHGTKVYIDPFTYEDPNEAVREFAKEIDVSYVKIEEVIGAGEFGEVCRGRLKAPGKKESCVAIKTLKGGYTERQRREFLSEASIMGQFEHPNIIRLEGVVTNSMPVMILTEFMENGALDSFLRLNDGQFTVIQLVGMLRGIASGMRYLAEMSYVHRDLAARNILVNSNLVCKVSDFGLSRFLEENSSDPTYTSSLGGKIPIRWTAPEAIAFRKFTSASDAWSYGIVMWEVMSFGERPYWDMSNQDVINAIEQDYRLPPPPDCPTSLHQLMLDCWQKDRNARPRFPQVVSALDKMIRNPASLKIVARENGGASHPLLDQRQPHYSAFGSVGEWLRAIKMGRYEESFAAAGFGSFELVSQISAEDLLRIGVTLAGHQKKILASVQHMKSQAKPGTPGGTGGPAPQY

[11] = molecular target: T5, Ephrin type-B receptor 4 (Homo sapiens); settings: at 10 µM
[12] = molecular target: Ephrin type-A receptor 7 (Homo sapiens) (UniProt Q15375); settings: at 1 µM
[13] = molecular target: T6, Ephrin type-B receptor 3 (Homo sapiens) (UniProt P54753); settings: at 10 µM
T6 sequence (whole entry): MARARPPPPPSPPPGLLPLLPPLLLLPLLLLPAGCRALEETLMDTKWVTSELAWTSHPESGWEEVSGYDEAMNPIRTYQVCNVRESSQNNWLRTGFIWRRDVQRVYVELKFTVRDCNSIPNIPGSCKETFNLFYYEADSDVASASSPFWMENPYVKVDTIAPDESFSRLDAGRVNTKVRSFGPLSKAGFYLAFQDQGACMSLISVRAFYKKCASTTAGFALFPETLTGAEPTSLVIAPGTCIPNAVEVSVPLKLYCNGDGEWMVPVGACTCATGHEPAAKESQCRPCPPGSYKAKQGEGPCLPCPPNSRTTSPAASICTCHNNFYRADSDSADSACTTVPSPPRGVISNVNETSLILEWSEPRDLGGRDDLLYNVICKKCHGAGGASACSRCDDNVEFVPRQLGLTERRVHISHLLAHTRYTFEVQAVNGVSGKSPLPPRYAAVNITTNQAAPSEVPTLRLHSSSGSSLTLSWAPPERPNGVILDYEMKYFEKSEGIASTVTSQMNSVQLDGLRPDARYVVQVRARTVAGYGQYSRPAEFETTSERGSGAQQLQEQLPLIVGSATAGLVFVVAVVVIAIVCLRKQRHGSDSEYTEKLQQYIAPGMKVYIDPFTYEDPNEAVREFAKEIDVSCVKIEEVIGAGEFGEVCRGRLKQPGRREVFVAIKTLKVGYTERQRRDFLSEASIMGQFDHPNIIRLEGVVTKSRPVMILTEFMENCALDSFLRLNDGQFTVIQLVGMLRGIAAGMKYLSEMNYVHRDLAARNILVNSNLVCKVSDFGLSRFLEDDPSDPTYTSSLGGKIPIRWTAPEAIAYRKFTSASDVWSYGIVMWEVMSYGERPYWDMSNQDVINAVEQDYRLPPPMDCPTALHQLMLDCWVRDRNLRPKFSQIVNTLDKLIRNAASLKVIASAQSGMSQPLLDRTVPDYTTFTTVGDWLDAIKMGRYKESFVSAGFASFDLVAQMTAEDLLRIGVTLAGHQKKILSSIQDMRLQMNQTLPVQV

[14] = molecular target: Receptor tyrosine-protein kinase erbB-4 (Homo sapiens) (UniProt Q15303); settings: at 1 µM
[15] = molecular target: Receptor tyrosine-protein kinase erbB-4 (Homo sapiens) (UniProt Q15303); settings: at 10 µM

Sequence of Ephrin type-A receptor 5 (Homo sapiens) (P54756 whole entry): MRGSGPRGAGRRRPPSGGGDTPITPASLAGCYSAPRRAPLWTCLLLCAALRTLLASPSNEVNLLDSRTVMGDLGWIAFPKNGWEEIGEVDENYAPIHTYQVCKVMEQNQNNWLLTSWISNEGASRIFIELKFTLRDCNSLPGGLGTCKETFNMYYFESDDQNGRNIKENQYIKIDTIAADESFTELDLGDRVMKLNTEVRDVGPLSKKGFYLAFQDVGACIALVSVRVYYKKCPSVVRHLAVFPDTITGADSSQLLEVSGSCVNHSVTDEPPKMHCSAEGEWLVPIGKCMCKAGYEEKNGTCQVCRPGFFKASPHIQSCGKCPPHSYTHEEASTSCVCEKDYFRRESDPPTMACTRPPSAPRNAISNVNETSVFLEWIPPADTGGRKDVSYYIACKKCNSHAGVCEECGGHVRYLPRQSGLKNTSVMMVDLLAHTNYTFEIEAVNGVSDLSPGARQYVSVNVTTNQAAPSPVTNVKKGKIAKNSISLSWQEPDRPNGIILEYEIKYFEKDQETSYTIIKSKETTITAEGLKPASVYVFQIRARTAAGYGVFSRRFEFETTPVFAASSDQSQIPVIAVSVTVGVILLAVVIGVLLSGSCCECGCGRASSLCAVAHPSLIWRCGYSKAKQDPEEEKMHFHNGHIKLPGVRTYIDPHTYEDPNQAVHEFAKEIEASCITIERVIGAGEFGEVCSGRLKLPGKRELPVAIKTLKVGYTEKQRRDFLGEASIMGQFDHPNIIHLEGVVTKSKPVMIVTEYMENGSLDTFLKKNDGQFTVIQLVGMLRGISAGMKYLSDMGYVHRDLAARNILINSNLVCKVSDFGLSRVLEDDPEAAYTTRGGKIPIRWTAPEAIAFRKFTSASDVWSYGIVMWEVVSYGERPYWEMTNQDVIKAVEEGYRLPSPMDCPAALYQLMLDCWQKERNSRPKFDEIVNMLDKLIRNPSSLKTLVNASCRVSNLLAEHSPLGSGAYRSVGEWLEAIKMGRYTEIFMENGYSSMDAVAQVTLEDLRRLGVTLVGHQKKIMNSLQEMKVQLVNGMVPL
Sequence of Ephrin type-A receptor 7 (Homo sapiens) (Q15375 28-998 limits assumed): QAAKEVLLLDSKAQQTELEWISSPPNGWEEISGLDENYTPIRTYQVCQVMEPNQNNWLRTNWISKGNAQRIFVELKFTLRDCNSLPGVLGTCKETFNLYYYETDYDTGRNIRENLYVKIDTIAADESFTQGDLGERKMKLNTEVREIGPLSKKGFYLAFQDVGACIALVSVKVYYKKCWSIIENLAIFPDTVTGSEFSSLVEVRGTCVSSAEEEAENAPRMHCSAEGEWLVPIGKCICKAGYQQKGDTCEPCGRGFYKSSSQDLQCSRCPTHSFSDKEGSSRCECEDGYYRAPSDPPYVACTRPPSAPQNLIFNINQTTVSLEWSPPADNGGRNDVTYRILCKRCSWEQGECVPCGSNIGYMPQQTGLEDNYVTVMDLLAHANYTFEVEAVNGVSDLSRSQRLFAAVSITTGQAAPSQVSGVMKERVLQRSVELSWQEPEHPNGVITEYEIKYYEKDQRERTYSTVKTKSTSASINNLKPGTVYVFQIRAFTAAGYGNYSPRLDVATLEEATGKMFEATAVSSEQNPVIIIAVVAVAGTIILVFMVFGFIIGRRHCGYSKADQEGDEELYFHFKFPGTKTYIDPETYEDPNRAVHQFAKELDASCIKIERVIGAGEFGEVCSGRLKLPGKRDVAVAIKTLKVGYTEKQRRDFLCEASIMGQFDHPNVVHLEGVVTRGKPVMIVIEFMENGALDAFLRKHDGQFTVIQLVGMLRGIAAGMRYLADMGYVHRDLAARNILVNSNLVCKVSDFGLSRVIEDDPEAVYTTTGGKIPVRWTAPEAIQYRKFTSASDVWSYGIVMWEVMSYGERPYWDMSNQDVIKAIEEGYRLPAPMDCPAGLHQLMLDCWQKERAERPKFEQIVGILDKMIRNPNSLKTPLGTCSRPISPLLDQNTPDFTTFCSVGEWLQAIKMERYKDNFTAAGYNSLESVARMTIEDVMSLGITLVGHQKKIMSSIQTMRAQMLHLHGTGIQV
Sequence of Receptor tyrosine-protein kinase erbB-4 (Homo sapiens) (Q15303 whole entry): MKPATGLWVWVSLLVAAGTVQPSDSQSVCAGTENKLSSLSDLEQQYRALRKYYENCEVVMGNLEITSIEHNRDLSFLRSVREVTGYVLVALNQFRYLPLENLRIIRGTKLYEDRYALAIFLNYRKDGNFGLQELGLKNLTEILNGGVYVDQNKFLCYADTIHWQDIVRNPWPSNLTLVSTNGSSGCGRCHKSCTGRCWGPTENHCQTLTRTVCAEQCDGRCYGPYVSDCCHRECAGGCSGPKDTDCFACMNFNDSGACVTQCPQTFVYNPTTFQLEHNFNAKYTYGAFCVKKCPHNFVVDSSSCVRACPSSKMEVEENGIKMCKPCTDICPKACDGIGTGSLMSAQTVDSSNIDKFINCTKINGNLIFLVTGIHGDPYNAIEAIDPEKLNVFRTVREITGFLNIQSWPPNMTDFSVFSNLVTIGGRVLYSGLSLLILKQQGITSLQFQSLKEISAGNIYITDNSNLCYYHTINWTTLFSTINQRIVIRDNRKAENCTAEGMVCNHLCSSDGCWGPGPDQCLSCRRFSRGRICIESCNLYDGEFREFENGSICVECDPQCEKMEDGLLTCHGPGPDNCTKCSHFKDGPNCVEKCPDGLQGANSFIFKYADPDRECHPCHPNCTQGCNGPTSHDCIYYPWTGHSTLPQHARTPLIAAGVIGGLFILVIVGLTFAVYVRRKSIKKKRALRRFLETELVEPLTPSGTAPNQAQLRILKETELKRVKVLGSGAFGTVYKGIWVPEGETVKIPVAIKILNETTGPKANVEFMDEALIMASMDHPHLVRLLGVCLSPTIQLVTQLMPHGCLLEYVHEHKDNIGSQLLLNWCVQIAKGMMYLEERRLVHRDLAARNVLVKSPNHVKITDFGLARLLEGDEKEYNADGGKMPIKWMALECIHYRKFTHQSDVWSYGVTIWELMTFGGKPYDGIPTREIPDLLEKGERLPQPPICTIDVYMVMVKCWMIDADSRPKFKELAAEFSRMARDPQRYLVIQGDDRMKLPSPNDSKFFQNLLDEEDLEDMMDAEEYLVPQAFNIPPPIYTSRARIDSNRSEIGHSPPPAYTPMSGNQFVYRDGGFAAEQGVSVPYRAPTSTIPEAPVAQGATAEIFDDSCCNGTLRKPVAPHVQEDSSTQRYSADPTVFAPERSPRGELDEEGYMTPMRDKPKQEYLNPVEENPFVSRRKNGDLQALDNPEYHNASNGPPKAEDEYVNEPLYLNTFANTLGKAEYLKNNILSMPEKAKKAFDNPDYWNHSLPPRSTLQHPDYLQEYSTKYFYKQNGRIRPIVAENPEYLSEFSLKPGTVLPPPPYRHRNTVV

SMILES	residual activity [1]	residual activity [2]	residual activity [3]	residual activity [4]	residual activity [5]	residual activity [6]	residual activity [7]	residual activity [8]	residual activity [9]	residual activity [10]	residual activity [11]	residual activity [12]	residual activity [13]	residual activity [14]	residual activity [15]
COc1cc2c(cc1OC)-c1n[nH]c(Nc3cccc(F)c3)c1C2	42%	103%	43%	64%	69%	26%	83%	43%	64%	77%	35%				
COc1cc2nccc(Oc3ccc(NC(=S)NC(=O)c4ccccc4C)cc3)c2cc1OC	67%	91%	53%	56%	75%	49%	86%	70%				90%	129%	85%	67%
